What all share (test): NCI-60 one-dose screen, 48 h (100 = growth as untreated, 0 = no growth, -100 = all killed)
For one assay, the system named is 786-0 renal. Conditions: 10 µM.
Another assay has as its system K-562 leukemia. The conditions noted are these: 10 µM.
The next assay has as its system MALME-3M melanoma. Conditions: 10 µM.
For the next assay, the system named is RXF 393 renal. The conditions noted are these: 10 µM.
Another assay concerns EKVX NSCLC. Conditions: 10 µM.
For the next assay, the system named is SN12C renal. The conditions noted are these: 10 µM.
Another assay deals with UO-31 renal. The conditions noted are these: 10 µM.
A further assay relates to TK-10 renal. Conditions: 10 µM.
Another assay has as its system ACHN renal. The conditions noted are these: 10 µM.
Another assay has as its system CAKI-1 renal. The conditions noted are these: 10 µM.
The subject of another assay is CCRF-CEM leukemia. Conditions: 10 µM.
A further assay has as its system OVCAR-8 ovarian. The conditions noted are these: 10 µM.
The test system of a further assay is OVCAR-5 ovarian. Conditions: 10 µM.
In a further assay the test system is OVCAR-4 ovarian. Conditions: 10 µM.
Another assay deals with SK-OV-3 ovarian. The conditions noted are these: 10 µM.
The test system of another assay is OVCAR-3 ovarian. The conditions noted are these: 10 µM.
In the next assay the test system is NCI/ADR-RES ovarian. Conditions: 10 µM.
A further assay has as its system BT-549 breast. Conditions: 10 µM.
A further assay concerns MCF7 breast. Conditions: 10 µM.
Another assay relates to MDA-MB-468 breast. The conditions noted are these: 10 µM unless noted.

SMILES strings stand for the structures. Compounds without any hit were thinned out: in the full panel of roughly 83,000, 20% have a hit.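 48-hour exposure, single concentration, 96-well plates; percent growth endpoint where 0 means no net growth. Active: below 10.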 Unmarked numbers belong to inactive results. Activity calls are given as the source filed them.

`CC(C)N=C([Se])NC(=O)c1ccccc1`: the growth with 786-0 renal was -93.6% (active); in the assay on K-562 leukemia, 15.9%; in the assay on MALME-3M melanoma, -24.7% (active); with RXF 393 renal it was -83.7% (active); in the assay on EKVX NSCLC, -56.8% (active); with SN12C renal it was -59.8% (active). For the same molecule, the growth with UO-31 renal is -99% (active); in the assay on TK-10 renal, -71.2% (active); with ACHN renal, -51.2% (active); with CAKI-1 renal it was -80.7% (active); in the assay with CCRF-CEM leukemia it was 5.47% (active); in the assay on OVCAR-8 ovarian, -65.2% (active). Besides, the growth in the assay on OVCAR-5 ovarian is -55.9% (active); in the assay with OVCAR-4 ovarian it was 3.7% (active); in the assay with SK-OV-3 ovarian, -57.2% (active); with OVCAR-3 ovarian, -61% (active); in the assay on NCI/ADR-RES ovarian, -11% (active); in the assay with BT-549 breast, 40.6%. In addition, the growth in the assay on MCF7 breast is -29.1% (active); with MDA-MB-468 breast it was -46% (active).
As to `CC(=O)Oc1ccccc1C(=O)NC([Se])=NC1CCCCC1`, the growth in the assay on 786-0 renal is -11.9% (active); in the assay on K-562 leukemia, 61.8%; in the assay on MALME-3M melanoma, -6.63% (active); in the assay on RXF 393 renal, -68.3% (active); with EKVX NSCLC, -59% (active); in the assay on SN12C renal, -42.7% (active). The growth with UO-31 renal is -87.7% (active); in the assay on TK-10 renal, -52.9% (active); in the assay with ACHN renal, 20.2%; in the assay with CAKI-1 renal, -75.4% (active); in the assay with CCRF-CEM leukemia it was 28.5%; in the assay with OVCAR-8 ovarian, -56.4% (active). Moreover, the growth with OVCAR-5 ovarian was -30.3% (active); in the assay with OVCAR-4 ovarian, -13.3% (active); with SK-OV-3 ovarian it was -41.7% (active); with OVCAR-3 ovarian, -68.1% (active); in the assay on NCI/ADR-RES ovarian it was -16.4% (active); with BT-549 breast it was 33.8%. Besides, the growth in the assay with MCF7 breast was 1.18% (active); in the assay on MDA-MB-468 breast, -4.29% (active).
In the case of `COc1cc2cc(C(=O)N3C[C@@H](CCl)c4c3cc(OC(=O)N3CCN(C(=O)CCC(=O)N5CCN(C)CC5)[C@@H]5CSSC[C@@H]53)c3ccccc43)[nH]c2c(OC)c1OC`, the growth in the assay on 786-0 renal is -80.9% (active); in the assay with K-562 leukemia, -17.8% (active); in the assay on MALME-3M melanoma it was -99.3% (active); with RXF 393 renal it was -91.2% (active); in the assay on EKVX NSCLC, -84.6% (active); in the assay on SN12C renal, -37.7% (active). In addition, the growth was -65.2% (active) in the assay with UO-31 renal; 5.55% (active) in the assay with TK-10 renal; -31.6% (active) with ACHN renal; 13.9% with CAKI-1 renal; 25.2% in the assay on CCRF-CEM leukemia; -32.1% (active) in the assay on OVCAR-8 ovarian. Also, the growth was -35.6% (active) in the assay on OVCAR-5 ovarian; -6.42% (active) with OVCAR-4 ovarian; 3.05% (active) with SK-OV-3 ovarian; 16.4% with OVCAR-3 ovarian; -56.6% (active) in the assay on NCI/ADR-RES ovarian; -81.3% (active) with BT-549 breast. The growth in the assay with MCF7 breast is -92.4% (active); in the assay on MDA-MB-468 breast, -91.5% (active).
`CC[C@@]12CC(C(=O)OC)=C3Nc4cc5c(cc4[C@@]34CCN(C[C@H]3O[C@H]31)[C@@H]24)[C@@H]1[C@H](O5)[C@@H](O)[C@@]2(CC)CC(C(=O)OC)=C3Nc4cc(OC)ccc4[C@@]34CCN1[C@@H]24`: the growth in the assay with 786-0 renal is 22.2%; in the assay with K-562 leukemia it was 2.66% (active); in the assay with MALME-3M melanoma, 21%; in the assay with RXF 393 renal, -37.8% (active); in the assay on EKVX NSCLC, 31.3%; in the assay on SN12C renal, 27.1%. In addition, the growth was 10.1% with UO-31 renal; 16.2% with TK-10 renal; 17.8% with ACHN renal; 12.9% with CAKI-1 renal; 15% in the assay on CCRF-CEM leukemia; 25.5% with OVCAR-8 ovarian. Also, the growth in the assay with OVCAR-5 ovarian was 34.3%; with OVCAR-4 ovarian it was 5.36% (active); with SK-OV-3 ovarian it was 14.4%; in the assay on OVCAR-3 ovarian, 7.91% (active); in the assay on NCI/ADR-RES ovarian it was 1.32% (active); in the assay on BT-549 breast, -16.9% (active). Further, the growth with MCF7 breast is 2.22% (active); with MDA-MB-468 breast it was -56.3% (active).
As to `O=C(/C=C/c1ccc(Br)cc1)c1nc2ccccc2n1Cc1ccc(Br)cc1`, the growth in the assay on 786-0 renal was -81.3% (active); with K-562 leukemia, 0.898% (active); in the assay on MALME-3M melanoma, -42.9% (active); in the assay on RXF 393 renal, -82% (active); in the assay with EKVX NSCLC, 1.19% (active); with SN12C renal, 8.28% (active). The growth was -66.4% (active) in the assay on UO-31 renal; 23.8% in the assay on TK-10 renal; -38.2% (active) in the assay with ACHN renal; 16% in the assay on CAKI-1 renal; 10.3% in the assay on CCRF-CEM leukemia; -18% (active) in the assay with OVCAR-8 ovarian. Also, the growth in the assay with OVCAR-5 ovarian was -43.4% (active); in the assay on OVCAR-4 ovarian it was 35.5%; in the assay with SK-OV-3 ovarian, 79.1%; in the assay with OVCAR-3 ovarian, -46.9% (active); in the assay on NCI/ADR-RES ovarian, -38.2% (active); in the assay on BT-549 breast it was -66.2% (active). The growth in the assay with MCF7 breast is 3.68% (active); in the assay with MDA-MB-468 breast, -74.3% (active).
On to `O=C([Se]C1C=CCCC1)c1ccc(C(=O)[Se]C2C=CCCC2)s1` (stereo not given), for which the growth was -92.7% (active) in the assay on 786-0 renal; 6.15% (active) with K-562 leukemia; -85.7% (active) in the assay with MALME-3M melanoma; -92% (active) in the assay on RXF 393 renal; -89.9% (active) in the assay with EKVX NSCLC; -81.8% (active) with SN12C renal. In addition, the growth in the assay on UO-31 renal is -100% (active); with TK-10 renal, -80.9% (active); in the assay with ACHN renal, -67% (active); in the assay on CAKI-1 renal, -61.6% (active); in the assay with CCRF-CEM leukemia, -36.7% (active); in the assay with OVCAR-8 ovarian it was -97.6% (active). Moreover, the growth in the assay with OVCAR-5 ovarian is -89.2% (active); in the assay with OVCAR-4 ovarian, -95.3% (active); in the assay on SK-OV-3 ovarian, -97.5% (active); in the assay on OVCAR-3 ovarian, -92.4% (active); in the assay on NCI/ADR-RES ovarian, -81.4% (active); in the assay with BT-549 breast, -65.7% (active). In addition, the growth in the assay with MCF7 breast was -37.1% (active); in the assay with MDA-MB-468 breast it was -95.7% (active).
Regarding `CC(=O)Oc1ccccc1C(=O)[Se]C(=NC(C)C)NC(C)C`, the growth was -95.9% (active) with 786-0 renal; -29.6% (active) in the assay on K-562 leukemia; -43.5% (active) in the assay on MALME-3M melanoma; -98.3% (active) in the assay on RXF 393 renal; -94% (active) in the assay with EKVX NSCLC; -78.7% (active) with SN12C renal. The growth in the assay on UO-31 renal was -100% (active); in the assay on TK-10 renal, -98.5% (active); with ACHN renal, -80.8% (active); with CAKI-1 renal, -98.5% (active); in the assay with CCRF-CEM leukemia, -1.77% (active); with OVCAR-8 ovarian, -86.3% (active). Besides, the growth with OVCAR-5 ovarian is -66.5% (active); in the assay on OVCAR-4 ovarian, -56% (active); with SK-OV-3 ovarian, -95.6% (active); in the assay with OVCAR-3 ovarian, -93.7% (active); in the assay with NCI/ADR-RES ovarian, -25.3% (active); with BT-549 breast it was -94.7% (active). The growth with MCF7 breast was -55% (active); in the assay on MDA-MB-468 breast it was -64.4% (active).
Take `COCCOCCOCCOc1ccc(-n2cc(-c3ccc(O[C@H]4O[C@@H]5OC6(C)CC[C@H]7[C@H](C)CC[C@@H]([C@H]4C)[C@@]57OO6)cc3)nn2)cc1`: the growth in the assay with 786-0 renal was 56.7%; with K-562 leukemia, 28.6%; in the assay on MALME-3M melanoma, 8.12% (active); with RXF 393 renal it was 69.4%; with EKVX NSCLC, 26.7%; with SN12C renal, 83%. The growth was 11.5% in the assay with UO-31 renal; 36.7% in the assay on TK-10 renal; 17.4% with ACHN renal; 25% in the assay on CAKI-1 renal; 53.7% in the assay on CCRF-CEM leukemia; 22.2% with OVCAR-8 ovarian. Moreover, the growth in the assay with OVCAR-5 ovarian was 72%; in the assay with OVCAR-4 ovarian it was 28.8%; in the assay on SK-OV-3 ovarian it was 84%; with OVCAR-3 ovarian, 46%; in the assay with NCI/ADR-RES ovarian, 34.2%; in the assay on BT-549 breast, 3.83% (active). Besides, the results for the growth in the assay on MCF7 breast and in the assay with MDA-MB-468 breast were 14.9% and 13.3%, respectively.

The values above are taken from PubChem BioAssay (NCI).
